Hit rate of the full screen: of about 310,000 compounds, about 14,000 (4.5%) showed an effect of 50% or more. Effects have a minus sign here. This is one part of a sample in which strong results are shown more often than they occur.
Target: human ether-à-go-go-related gene (hERG) potassium channel (human, UniProt Q12809)
Assay: primary screen, population patch clamp on CHO cells stably expressing hERG; higher = less effect of the substance
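Also: peak tail current of the secondary pulse compared with the same well before compound.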

Sequence of human ether-à-go-go-related gene (hERG) potassium channel (Q12809 whole entry, looked up): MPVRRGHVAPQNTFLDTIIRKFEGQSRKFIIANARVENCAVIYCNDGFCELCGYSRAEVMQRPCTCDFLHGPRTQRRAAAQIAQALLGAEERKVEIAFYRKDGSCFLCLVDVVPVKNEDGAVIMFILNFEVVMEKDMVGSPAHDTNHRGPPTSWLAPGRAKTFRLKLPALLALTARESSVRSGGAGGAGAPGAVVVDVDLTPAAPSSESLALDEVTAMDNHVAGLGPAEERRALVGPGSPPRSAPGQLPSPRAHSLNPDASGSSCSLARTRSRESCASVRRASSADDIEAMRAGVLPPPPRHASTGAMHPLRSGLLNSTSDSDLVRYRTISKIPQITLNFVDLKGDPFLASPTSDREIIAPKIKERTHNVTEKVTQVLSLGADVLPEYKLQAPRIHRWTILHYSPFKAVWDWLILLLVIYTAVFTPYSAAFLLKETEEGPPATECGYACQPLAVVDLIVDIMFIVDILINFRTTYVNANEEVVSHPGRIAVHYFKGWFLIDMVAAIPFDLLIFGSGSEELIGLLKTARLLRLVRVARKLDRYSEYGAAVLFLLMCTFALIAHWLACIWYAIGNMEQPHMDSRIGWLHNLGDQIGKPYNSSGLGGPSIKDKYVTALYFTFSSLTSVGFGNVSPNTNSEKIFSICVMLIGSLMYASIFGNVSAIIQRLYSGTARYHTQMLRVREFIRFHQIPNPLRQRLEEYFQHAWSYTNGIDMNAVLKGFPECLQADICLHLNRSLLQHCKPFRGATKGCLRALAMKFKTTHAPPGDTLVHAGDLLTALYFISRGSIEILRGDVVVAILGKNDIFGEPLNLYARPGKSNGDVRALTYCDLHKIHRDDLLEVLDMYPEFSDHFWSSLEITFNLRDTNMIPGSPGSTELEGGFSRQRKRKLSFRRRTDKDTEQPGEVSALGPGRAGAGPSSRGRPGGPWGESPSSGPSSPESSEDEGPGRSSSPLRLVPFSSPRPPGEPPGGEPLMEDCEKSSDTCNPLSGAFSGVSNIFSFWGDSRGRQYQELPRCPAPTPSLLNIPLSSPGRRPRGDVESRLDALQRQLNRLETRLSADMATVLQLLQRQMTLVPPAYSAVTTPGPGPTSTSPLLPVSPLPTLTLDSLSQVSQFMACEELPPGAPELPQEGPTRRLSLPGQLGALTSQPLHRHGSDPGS

Compared with COc1cc(CNc2ccccc2SC)ccc1O, COc1ccc(NC(=O)c2ccc(COc3ccccc3Br)o2)c(OC)c1 is lower in “hERG current change (%, negative = inhibition) at 10uM” value: 12.8% for the first, 10.5% for the second.

First: O=C(NCC1CC1)c1onc(CSc2ccc(F)c(F)c2)c1C(=O)NCC1CC1
Second: O=C(NCC1CCCO1)c1onc(CSc2ccc(F)c(F)c2)c1C(=O)O (stereo not shown)
The “hERG current change (%, negative = inhibition) at 10uM” value of the first is lower: -56.1% for the first, 1.63% for the second.

Going from COCCNC(=O)c1onc(CSc2ccc(F)c(F)c2)c1C(=O)NCCOC to C=CCNC(=O)c1onc(CSc2ccc(F)c(F)c2)c1C(=O)NCC=C, the “hERG current change (%, negative = inhibition) at 10uM” value falls from -25.5% to -64.5%.

Compared with C=CCNC(=O)c1onc(CSc2ccc(Cl)cc2)c1C(=O)NCC=C, C=CCNC(=O)c1onc(CSc2ccc(F)c(F)c2)c1C(=O)O is higher in “hERG current change (%, negative = inhibition) at 10uM” value: -36.6% for the first, 22.4% for the second.

Compared with Cl.OC(CNC1CCCC1)COc1ccccc1Br (stereo not shown), COc1ccccc1NC(=O)CSC1=NCCN1.Cl is higher in “hERG current change (%, negative = inhibition) at 10uM” value: 7.79% for the first, 36.3% for the second.

Compared with O=C(Cc1ccccc1)NCC(=O)Nc1ccccc1Br, O=C(COC(=O)c1ccccc1F)NNC(=O)c1ccccc1 is lower in “hERG current change (%, negative = inhibition) at 10uM” value: 16.8% for the first, 8.17% for the second.

First: Cc1cc(NC(=O)CSc2nc(-c3ccc(Br)cc3)nc3c2c(=O)n(C)c(=O)n3C)no1
Second: Cc1cc(NC(=O)COC(=O)C2CCN(C(=O)c3ccc(Cl)cc3)CC2)no1
The “hERG current change (%, negative = inhibition) at 10uM” value of the first is higher: -8.93% for the first, -19.2% for the second.

First: O=C(CSCc1ccc(Cl)cc1)Nc1nccs1
Second: Nc1ccc(Cl)c(S(=O)(=O)Nc2ccc(Cl)cc2)c1
The “hERG current change (%, negative = inhibition) at 10uM” value of the first is lower: 6.08% for the first, 17.3% for the second.

Compared with CCc1ccccc1NC(=O)COc1ccc2c(c1)OCO2, CC(=O)Nc1ccc(NC(=O)COc2ncnc3ccccc23)cc1 is lower in “hERG current change (%, negative = inhibition) at 10uM” value: -4.6% for the first, -7.63% for the second.

Going from CCN(CCCNC(=O)CC(C(=O)N1CCc2ccccc21)n1ccnc1)c1cccc(C)c1 (stereo not shown) to CCN(CCCNC(=O)CC(C(=O)N1CCc2ccccc21)n1ccnc1)c1ccccc1 (stereo not shown), the “hERG current change (%, negative = inhibition) at 10uM” value rises from -65% to -45.6%.

Going from CCCN(CCC)CCCNC(=O)CC(C(=O)N1CCc2ccccc21)n1ccnc1 (stereo not shown) to COc1cccc(NC(=O)CN(C)CC(=O)NC(C)c2ccccc2)c1 (stereo not shown), the “hERG current change (%, negative = inhibition) at 10uM” value falls from -0.225% to -8.48%.

First: Cc1ccc(N2CC(C(=O)Nc3ccc(S(=O)(=O)Nc4nccc(C)n4)cc3)CC2=O)cc1 (stereo not shown)
Second: Cc1ccc(S(=O)(=O)N2CCC(CN3C(=O)c4cccc5cccc(c45)C3=O)CC2)cc1
The “hERG current change (%, negative = inhibition) at 10uM” value of the first is lower: 3.17% for the first, 11.3% for the second.

First: CN(C)C(=O)c1ccccc1Sc1cc(Cl)ccc1Cl
Second: CN(C)C(=O)c1ccccc1Sc1ccc(Cl)cc1Cl
The “hERG current change (%, negative = inhibition) at 10uM” value of the first is higher: -14.5% for the first, -70.4% for the second.

Going from CN(C)C(=O)c1cc(Cl)ccc1Sc1cc(Cl)ccc1Cl to CCOC(=O)c1c(CN(C)C)n(-c2ccc(C)cc2)c2cc(Br)c(O)cc12, the “hERG current change (%, negative = inhibition) at 10uM” value falls from -6.03% to -35.8%.

Going from Cc1onc(-c2ccccc2)c1C(=O)NCc1ccccc1F to O=C(Nc1ccccn1)c1cc(-c2cccc(Cl)c2)nc2ccccc12, the “hERG current change (%, negative = inhibition) at 10uM” value rises from 7.62% to 13.3%.

Compared with [N-]=[N+]=CC(=O)OC[C@H](N)C(=O)O, Cc1ccc(NC(=O)[C@H](C)NC(=O)C2CCN(C(=O)[C@@H](N)CC(C)C)CC2)cc1.Cl is lower in “hERG current change (%, negative = inhibition) at 10uM” value: 10.8% for the first, 7.29% for the second.

Going from CCOC(=O)c1c(C)n(-c2ccccc2)c2ccc(OCCN(C)C)cc12 to CCOC(=O)c1c(CN(C)C)n(-c2ccccc2)c2cc(Br)c(OC)cc12, the “hERG current change (%, negative = inhibition) at 10uM” value falls from -10.6% to -58.6%.

Going from CCOC(=O)c1c(C)n(CC(O)CN(C)C)c2cc(Br)c(OC)cc12.Cl (stereo not shown) to CCOC(=O)c1c(C)n(CC(O)CN(CC)CC)c2cc(Br)c(OC)cc12.Cl (stereo not shown), the “hERG current change (%, negative = inhibition) at 10uM” value rises from -51.5% to -26.9%.

Compared with CCOC(=O)c1c(CN(C)C)n(-c2ccccc2)c2cc(Br)c(O)cc12.Cl, CCOC(=O)c1c(CN2CCOCC2)n(-c2ccccc2)c2cc(Br)c(O)cc12.Cl is higher in “hERG current change (%, negative = inhibition) at 10uM” value: -75.8% for the first, -7.35% for the second.

Going from CCOC(=O)c1c(CN2CCN(CCO)CC2)n(-c2ccccc2)c2cc(Br)c(O)cc12 to CCOC(=O)c1c(CN2CCN(Cc3ccccc3)CC2)n(C)c2cc(Br)c(OC)cc12, the “hERG current change (%, negative = inhibition) at 10uM” value rises from -68.2% to 7.08%.

First: CCOC(=O)c1c(CN2CCOCC2)n(-c2ccccc2)c2cc(Br)c(OC)cc12
Second: CCOC(=O)c1c(C)n(CC(O)CN2CCOCC2)c2cc(Br)c(OC)cc12.Cl (stereo not shown)
The “hERG current change (%, negative = inhibition) at 10uM” value of the first is higher: 3.27% for the first, -24% for the second.

First: O=C(c1cccs1)N1CCC(c2ccccc2)C1 (stereo not shown)
Second: O=C(COC(=O)C1CCN(C(=O)c2ccc(Cl)cc2)CC1)Nc1ccccc1F
The “hERG current change (%, negative = inhibition) at 10uM” value of the first is higher: -1.16% for the first, -56.9% for the second.

First: N#Cc1nc(-c2cccs2)oc1NCCc1ccccc1
Second: CCOc1ccc(Nc2oc(-c3ccco3)nc2C#N)cc1
The “hERG current change (%, negative = inhibition) at 10uM” value of the first is higher: 3.08% for the first, -1.69% for the second.

Going from CC(NC(=O)C(=O)N1CCCCC1)C(c1cccs1)N1CCN(c2ccccc2F)CC1 (stereo not shown) to O=C(O)/C(=C\c1cccc(C(F)(F)F)c1)c1ccc(S(=O)(=O)N2CCCC2)s1, the “hERG current change (%, negative = inhibition) at 10uM” value rises from 1.73% to 5.74%.

Going from Cc1ccc(-n2c(SCC(=O)NCCC3=CCCCC3)nc3n[nH]c(C)c3c2=N)cc1Cl to Cc1cc(-n2c(SCC(=O)NCCC3=CCCCC3)nc3n[nH]c(C)c3c2=N)ccc1Cl, the “hERG current change (%, negative = inhibition) at 10uM” value rises from -9.38% to 4.5%.

Compared with COc1cccc(-n2c(SCC(=O)NCCC3=CCCCC3)nc3n[nH]c(C)c3c2=N)c1, COc1cccc(OCC(O)CN2CCC(CN3C(=O)c4cccc5cccc(c45)C3=O)CC2)c1.Cl (stereo not shown) is lower in “hERG current change (%, negative = inhibition) at 10uM” value: -58.9% for the first, -72.3% for the second.

First: CCCOc1ccc(OC(=O)Cc2ccc(OC)c(S(=O)(=O)N3CCOCC3)c2)cc1
Second: COc1ccc(OCC(O)CN2CCC(CN3C(=O)c4cccc5cccc(c45)C3=O)CC2)cc1.Cl (stereo not shown)
The “hERG current change (%, negative = inhibition) at 10uM” value of the first is higher: -21.7% for the first, -59.1% for the second.

Compared with Cc1ccc(NC(=O)CCN2C(=O)c3ccccc3C2=O)cc1C, Cc1ccccc1OCCCC(=O)Nc1ccc(Br)cc1 is higher in “hERG current change (%, negative = inhibition) at 10uM” value: 4.19% for the first, 5.24% for the second.

Compared with O=C(CSc1nnc(-c2c[nH]c3ccccc23)n1-c1ccc(F)cc1)NCc1ccco1, O=C1c2cccc3cccc(c23)C(=O)N1CC1CCN(S(=O)(=O)c2ccc(F)cc2)CC1 is higher in “hERG current change (%, negative = inhibition) at 10uM” value: -22% for the first, 2.54% for the second.

First: O=C(COC(=O)C1CCN(C(=O)c2ccc(Cl)cc2)CC1)NC1CCS(=O)(=O)C1 (stereo not shown)
Second: O=C(COC(=O)C1CCN(C(=O)c2ccc(Cl)cc2)CC1)c1ccco1
The “hERG current change (%, negative = inhibition) at 10uM” value of the first is higher: 26.9% for the first, -26.2% for the second.

Going from N#Cc1ccccc1NC(=O)COC(=O)C1CCN(C(=O)c2ccc(Cl)cc2)CC1 to C/C(N)=C(/C#N)C(=O)COC(=O)C1CCN(C(=O)c2ccc(Cl)cc2)CC1, the “hERG current change (%, negative = inhibition) at 10uM” value rises from -62.5% to -14.3%.

First: Cc1ccc(-c2cnco2)cc1
Second: CC(=O)Nc1nc(C)c(Oc2ccc(C)cc2)c(=O)[nH]1
The “hERG current change (%, negative = inhibition) at 10uM” value of the first is higher: 11.9% for the first, -1.03% for the second.

First: COCCN(CCOC)C(=S)Nc1ccccc1Cl
Second: COc1cccc(OC)c1C(=O)OCC(=O)N(C)c1ccccc1
The “hERG current change (%, negative = inhibition) at 10uM” value of the first is lower: 6.62% for the first, 7.96% for the second.

Going from COc1ccc(NC(=O)C(F)(F)F)cc1OC to Cc1cc(S(=O)(=O)NCC(C)C)ccc1OCC(=O)NCC1CCCO1 (stereo not shown), the “hERG current change (%, negative = inhibition) at 10uM” value falls from 15.1% to 8.03%.

First: COc1ccc(CN2C(=O)c3oc4ccccc4c(=O)c3C2c2ccc(O)c(OC)c2)cc1 (stereo not shown)
Second: CN(C)CCN1C(=O)c2oc3ccc(F)cc3c(=O)c2C1c1ccncc1 (stereo not shown)
The “hERG current change (%, negative = inhibition) at 10uM” value of the first is higher: 4.88% for the first, -2% for the second.

Compared with Cc1cccc(C)c1OCC(O)CN1CCC(CN2C(=O)c3cccc4cccc(c34)C2=O)CC1.Cl (stereo not shown), Cc1ccc(C)c(OCC(O)CN2CCC(CN3C(=O)c4cccc5cccc(c45)C3=O)CC2)c1.Cl (stereo not shown) is higher in “hERG current change (%, negative = inhibition) at 10uM” value: -76.2% for the first, -68.2% for the second.

Going from Cc1cc(C)cc(OCC(O)CN2CCC(CN3C(=O)c4cccc5cccc(c45)C3=O)CC2)c1.Cl (stereo not shown) to CCc1ccc(OCC(O)CN2CCC(CN3C(=O)c4cccc5cccc(c45)C3=O)CC2)cc1.Cl (stereo not shown), the “hERG current change (%, negative = inhibition) at 10uM” value rises from -70% to -41.1%.

Going from Cl.O=C1c2cccc3cccc(c23)C(=O)N1CC1CCN(CC(O)COc2ccc3ccccc3c2)CC1 (stereo not shown) to COc1ccc(S(=O)(=O)N2CCC(CN3C(=O)c4cccc5cccc(c45)C3=O)CC2)cc1, the “hERG current change (%, negative = inhibition) at 10uM” value rises from -46.1% to 7.22%.

First: CCOC(=O)N1CCN(CC(O)COc2c(C)cccc2C)CC1.Cl (stereo not shown)
Second: CCOC(=O)CC(=O)CSc1ncnc2c1oc1ccccc12
The “hERG current change (%, negative = inhibition) at 10uM” value of the first is lower: -15.7% for the first, 5.2% for the second.

First: O=C(Cc1cccs1)Nc1cccc(C(=O)Nc2ccco2)c1
Second: Cc1ccc(Cl)cc1Nc1nc(-c2sc(NC(=O)c3ccco3)nc2C)cs1
The “hERG current change (%, negative = inhibition) at 10uM” value of the first is lower: -37.9% for the first, 3.48% for the second.

First: COC(=O)c1ccc(NC(=O)CSc2nc(N)c(NC(=O)c3ccc(Br)o3)c(=O)[nH]2)cc1
Second: COc1ccc2c(c1)C(C)CC(C)(C)N2C(=O)CSc1ncn[nH]1 (stereo not shown)
The “hERG current change (%, negative = inhibition) at 10uM” value of the first is higher: 20.8% for the first, -10.9% for the second.

First: Cc1cc(C)c(S(=O)(=O)Nc2nccs2)c(C)c1
Second: Cc1cc(C)n(C(=O)CCCC(=O)n2nc(C)cc2C)n1
The “hERG current change (%, negative = inhibition) at 10uM” value of the first is higher: 0.875% for the first, -4.17% for the second.

In the case of S=C(NC1CC1)SCc1ccco1, the “hERG current change (%, negative = inhibition) at 10uM” value is reported as -11.5%.

Source: PMC4336329 (PLoS ONE, 2015)
